The target in the first test is T1, ETS1 (UniProt P14921).
T1 sequence: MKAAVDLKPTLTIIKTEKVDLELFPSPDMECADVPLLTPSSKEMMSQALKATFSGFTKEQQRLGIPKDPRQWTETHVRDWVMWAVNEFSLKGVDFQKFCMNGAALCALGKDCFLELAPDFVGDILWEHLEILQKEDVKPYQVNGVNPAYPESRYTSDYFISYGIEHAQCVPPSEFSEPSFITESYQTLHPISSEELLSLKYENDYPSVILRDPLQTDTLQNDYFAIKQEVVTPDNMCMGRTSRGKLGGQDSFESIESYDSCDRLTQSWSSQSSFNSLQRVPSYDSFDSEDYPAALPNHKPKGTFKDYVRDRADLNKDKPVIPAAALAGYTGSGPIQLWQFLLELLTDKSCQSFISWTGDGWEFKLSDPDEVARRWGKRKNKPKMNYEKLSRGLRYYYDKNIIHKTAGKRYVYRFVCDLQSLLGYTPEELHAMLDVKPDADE
Put plainly: ETS1 binding intensity (PBM fluorescence), ETS1 alone (arbitrary fluorescence units); higher = stronger binding. Particulars: ETS1 concentration 1 nM; RUNX1 concentration 0 nM.
TGGTTAAGCAGTGCAGGATGTGGGCTGCACTGCTAA gave an ETS1 binding intensity of 2590.

CTCCGGGAACAGCGGAAAAGGGACCGCATGAACCTC gave an ETS1 binding intensity of 900.

For the sequence GCTTCGTTTCCCGCCGGGGCTCACCGCGCCCCCCTA, the ETS1 binding intensity turned out to be 621.

GCAAGGTGGAGAGGAGGATGTGGCTTACCAGCAATT showed an ETS1 binding intensity of 1280.

In turn, AGCGGCTTCCTGCTGGGCTTTTGCACTCCCCACAAC returned an ETS1 binding intensity of 510.

With TGAGGCTCAGAGGAAGTGACTGGCCCGCAGGGTCAC, the ETS1 binding intensity amounted to 1050.

GTCTTGTACCCTAGAGGATGTGGTAGCCCTAAATAA: the ETS1 binding intensity came out at 1060.

Consider CCACTGCCGGAAGGGGAACTGTGGGGGTGCGCGAGT, for which the ETS1 binding intensity was determined as 1110.

With GTGCGGCGGGAAACGCGTTCCCCGGCAACCGCGCCC, the ETS1 binding intensity was found to be 401.

With GGAGCAACCGGCCGGATACCGCCACAGCCCTGGCAG, the ETS1 binding intensity is 1720.

GACGCATAAACAGGAAGGCCTGCGGGAGGGCCCGCC showed an ETS1 binding intensity of 855.

Turning to CAAGAATGAGAAAGGAAGCTGGCGGTTGGGCAGGTG, the ETS1 binding intensity was 890.

As to TGGCTGTTCAGCCTTCCGCTTGTGGCTCCACCCCCG, the ETS1 binding intensity was determined as 594.

Sequence TACCACTGAAAGGATGTGCGGGTAGAAATGAGCAAT had an ETS1 binding intensity of 830.

Regarding ACCAGGATGTAGTTTAGCTTAGGGGTGGTTATATCG, the ETS1 binding intensity turned out to be 603.

The sequence TGTTTGTTTCCGAAGATTAGCCAGCCTGCGGTAGAG gave an ETS1 binding intensity of 437.

Take GCACGTGTTTCCTGGGGCTGCACCACAGCACCACAC: the ETS1 binding intensity is 444.

AAAACAACTTCCTTCCCCTCTCTCTCCACCACAGTC displayed an ETS1 binding intensity of 554.

For the sequence ACAGGAAACTAAAATAAGAACAGAAAACCAAGACAG, the ETS1 binding intensity amounted to 865.

Sequence CAGCTAGAGGAAGCGCTTCGCCCGCGAACCACAGGG showed an ETS1 binding intensity of 375.

As to TGAGGGCATAGGAAGTGATGGCCGCAAGGGGATGCC, the ETS1 binding intensity turned out to be 1860.

Sequence GGGAGGAAGTGTGAAGGGACTTTTGTGGTGAGTGAT had an ETS1 binding intensity of 549.

Consider CATCAAAAACAGAGGAAGCCACAGCAAATTGCTGCC, for which the ETS1 binding intensity is 523.

For the sequence CCTCCTGGGAACTTCCTGCGGGGGCCGAAGCTGAAG, the ETS1 binding intensity amounted to 640.

As for TGCACTCCACTTCCCCTCGCCCGCAGTGAGCAGTCA, the ETS1 binding intensity was found to be 426.

As for ATGACTTCGAGGAAGTCTTCAGAAACCACAGGCTGA, the ETS1 binding intensity came to 405.

The sequence TGGGGTGGGGTGGGAAGTGCCAGCGGTCTGGGTGTC registered an ETS1 binding intensity of 537.

CAGTGGCTTCCTCCCCACCTCCTACCACATTCAATG showed an ETS1 binding intensity of 517.

Take CTTTCGCTTCCTTTCCCCGCCTCTTAGTCCCGCAGA: the ETS1 binding intensity stood at 464.

The sequence CAGATTCGTGTTTCCGTGCCCGCAGCTCCGTCAGCT returned an ETS1 binding intensity of 467.

On to GAACTGAAGAAGGCAGGAAGCCACAGGCTCCTGGGT, for which the ETS1 binding intensity came to 1730.

GCAGTCGCTAAGGGCGGAAACCACTGTTTGGGAGCT showed an ETS1 binding intensity of 2110.

ACGTAGACAGGAAAGTAATGTGGTTCAGGACTGAGT: the ETS1 binding intensity came to 746.

In turn, TTTCCTACAGAAGGATGTGGTTGGTGGGTTTGGTTT displayed an ETS1 binding intensity of 619.

In turn, TGGCTACCCGGAAGGCGCGTTGGCTGCGGCTACGCA showed an ETS1 binding intensity of 549.

In the case of CTCAGAGCTGCGGAAACTACAACTCCCACAAGGCTG, the ETS1 binding intensity stood at 738.

TTTACGGGATGTAGGCGGCGGCGGCGGTAGTGGTAG: the ETS1 binding intensity stood at 701.

For the sequence AGCACGTCCCCCTTCTTCCTCCCGCAGAGGGCCTGC, the ETS1 binding intensity came to 454.

CCAACACGGATACAAAAAATATCTCTCTACCACACT had an ETS1 binding intensity of 476.

Sequence GGTACCAAGGGCAGAGGATGTGGTGAGGTGTGGAGG gave an ETS1 binding intensity of 940.

Another test has as its target T1, ETS1. Put plainly: ETS1 binding intensity (PBM fluorescence) in presence of RUNX1, normalised to ETS1-only experiment (arbitrary fluorescence units); higher = stronger binding. The settings on record: ETS1 concentration 1 nM; RUNX1 concentration 25 nM.
On to TGGTTAAGCAGTGCAGGATGTGGGCTGCACTGCTAA, for which the ETS1 binding intensity came out at 3930.

CTCCGGGAACAGCGGAAAAGGGACCGCATGAACCTC: the ETS1 binding intensity turned out to be 1470.

As to GCTTCGTTTCCCGCCGGGGCTCACCGCGCCCCCCTA, the ETS1 binding intensity was determined as 615.

In the case of GCAAGGTGGAGAGGAGGATGTGGCTTACCAGCAATT, the ETS1 binding intensity was found to be 1990.

AGCGGCTTCCTGCTGGGCTTTTGCACTCCCCACAAC: the ETS1 binding intensity is 523.

On to TGAGGCTCAGAGGAAGTGACTGGCCCGCAGGGTCAC, for which the ETS1 binding intensity turned out to be 1550.

GTCTTGTACCCTAGAGGATGTGGTAGCCCTAAATAA: the ETS1 binding intensity stood at 2290.

For CCACTGCCGGAAGGGGAACTGTGGGGGTGCGCGAGT, the ETS1 binding intensity stood at 963.

For GTGCGGCGGGAAACGCGTTCCCCGGCAACCGCGCCC, the ETS1 binding intensity was found to be 479.

GGAGCAACCGGCCGGATACCGCCACAGCCCTGGCAG: the ETS1 binding intensity came to 1400.

Regarding GACGCATAAACAGGAAGGCCTGCGGGAGGGCCCGCC, the ETS1 binding intensity amounted to 948.

CAAGAATGAGAAAGGAAGCTGGCGGTTGGGCAGGTG: the ETS1 binding intensity turned out to be 1260.

For the sequence TGGCTGTTCAGCCTTCCGCTTGTGGCTCCACCCCCG, the ETS1 binding intensity was determined as 493.

In the case of TACCACTGAAAGGATGTGCGGGTAGAAATGAGCAAT, the ETS1 binding intensity was 938.

For ACCAGGATGTAGTTTAGCTTAGGGGTGGTTATATCG, the ETS1 binding intensity amounted to 494.

For TGTTTGTTTCCGAAGATTAGCCAGCCTGCGGTAGAG, the ETS1 binding intensity turned out to be 605.

As to GCACGTGTTTCCTGGGGCTGCACCACAGCACCACAC, the ETS1 binding intensity amounted to 497.

On to AAAACAACTTCCTTCCCCTCTCTCTCCACCACAGTC, for which the ETS1 binding intensity was found to be 560.

On to ACAGGAAACTAAAATAAGAACAGAAAACCAAGACAG, for which the ETS1 binding intensity was determined as 852.

In the case of CAGCTAGAGGAAGCGCTTCGCCCGCGAACCACAGGG, the ETS1 binding intensity was 705.

With TGAGGGCATAGGAAGTGATGGCCGCAAGGGGATGCC, the ETS1 binding intensity worked out at 2390.

For the sequence GGGAGGAAGTGTGAAGGGACTTTTGTGGTGAGTGAT, the ETS1 binding intensity turned out to be 910.

As for CATCAAAAACAGAGGAAGCCACAGCAAATTGCTGCC, the ETS1 binding intensity amounted to 418.

In the case of CCTCCTGGGAACTTCCTGCGGGGGCCGAAGCTGAAG, the ETS1 binding intensity worked out at 660.

Consider TGCACTCCACTTCCCCTCGCCCGCAGTGAGCAGTCA, for which the ETS1 binding intensity stood at 450.

On to ATGACTTCGAGGAAGTCTTCAGAAACCACAGGCTGA, for which the ETS1 binding intensity is 1430.

On to TGGGGTGGGGTGGGAAGTGCCAGCGGTCTGGGTGTC, for which the ETS1 binding intensity was 486.

Regarding CAGTGGCTTCCTCCCCACCTCCTACCACATTCAATG, the ETS1 binding intensity is 467.

As to CTTTCGCTTCCTTTCCCCGCCTCTTAGTCCCGCAGA, the ETS1 binding intensity was 363.

On to CAGATTCGTGTTTCCGTGCCCGCAGCTCCGTCAGCT, for which the ETS1 binding intensity stood at 362.

As to GAACTGAAGAAGGCAGGAAGCCACAGGCTCCTGGGT, the ETS1 binding intensity was 2280.

Regarding GCAGTCGCTAAGGGCGGAAACCACTGTTTGGGAGCT, the ETS1 binding intensity was 3180.

Turning to ACGTAGACAGGAAAGTAATGTGGTTCAGGACTGAGT, the ETS1 binding intensity is 766.

TTTCCTACAGAAGGATGTGGTTGGTGGGTTTGGTTT: the ETS1 binding intensity was 3210.

On to TGGCTACCCGGAAGGCGCGTTGGCTGCGGCTACGCA, for which the ETS1 binding intensity turned out to be 926.

For CTCAGAGCTGCGGAAACTACAACTCCCACAAGGCTG, the ETS1 binding intensity is 633.

Take TTTACGGGATGTAGGCGGCGGCGGCGGTAGTGGTAG: the ETS1 binding intensity turned out to be 771.

On to AGCACGTCCCCCTTCTTCCTCCCGCAGAGGGCCTGC, for which the ETS1 binding intensity came out at 461.

Take CCAACACGGATACAAAAAATATCTCTCTACCACACT: the ETS1 binding intensity came out at 531.

GGTACCAAGGGCAGAGGATGTGGTGAGGTGTGGAGG: the ETS1 binding intensity came out at 3140.
